The record followed here is PubChem BioAssay (NCATS).

Where “and” joins values, the source holds several entries; their conditions need not be identical. Equal entries are not always repeated. Inconclusive results are not listed. Calls of active or inactive are those of the source. Unless noted, the call rests on the fitted dose curve; in most records, active means well fitted curve in the direction sought with a large enough effect; inconclusive means small, poorly fitted or top-dose-only effect, or another doubt; inactive means no such curve, though single readings can be large; an effect the other way counts as inactive or inconclusive.

Test [1] can be described thus: Cytometry Cell-Based qHTS for Inhibitors of the mTORC1 Signaling Pathway in MEF cells (AID 2668).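 Further: Tsc2-/- p53-/- mouse embryonic fibroblasts stably re-expressing wild-type Tsc2; percent cells positive for phospho-rpS6 Ser235/236 relative to propidium iodide stain; series mostly up to about 38 µM.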 Put shortly: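 Read-out: phospho-rpS6 Ser235/236 immunofluorescence normalized to propidium iodide intensity, scored as % active cells against a rapamycin (7.5 nM) threshold. Cells: Tsc2-/-, p53-/- MEFs stably expressing WT Tsc2, compound-treated 24 hrs at 37 degree Celsius.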
A general note: In qHTS, concentration-response curves come from the screen itself.

The target of test [2] is Ubiquitin carboxyl-terminal hydrolase 2 (Homo sapiens) (UniProt O75604). Nature of the test: qHTS Validation Assay for Inhibitors of Ubiquitin-specific Protease USP2a Using CHOP2 as the Reporter (AID 463106). In outline:
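Readout was coupled fluorescence (Ex 485/Em 531 nm), read 60 min after adding 25 nM final Ub-CHOP2 and 25 nM reporter substrate. Beforehand, 10 nM final USP2 core had 30 min at RT with compound in pH 8.0 buffer. Curves were fitted after normalization to NEM and flagged for artifacts using time-zero reads.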

The target in test [3] is DNA polymerase III PolC-type (Bacillus subtilis (strain 168)) (UniProt P13267). The experiment in a line: qHTS Validation Assay for the Inhibitors of DNA Replication in Gram-Positive Bacteria (AID 485295).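 Further: reconstituted holoenzyme with PolC plus beta clamp SSB and primase; PicoGreen fluorescence of double-stranded DNA made on primed circular M13 template; series mostly up to about 57 µM.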 In outline:
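PicoGreen fluorescence (ex 480–485/em 535–540 nm) reports dsDNA synthesized on ssM13Gori template with dNTPs/NTPs. Enzyme: holoenzyme rebuilt from purified PolC, beta subunit, SSB and primase. Compound preincubated before substrate addition; RT throughout.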

Test [4] concerns the target Tumor susceptibility gene 101 protein (Homo sapiens) (UniProt Q99816). The experiment in a line: qHTS Validation Assay for Iinhibitors of HIV-1 Budding by Blocking the Interaction of PTAP/TSG101 (AID 485342; calls by dose curve). In outline: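 FP read-out: FITC-PTAP peptide, 50 nM final, binding Tsg101 binding domain, 10 uM final; 20 min r.t.; 10 mM HEPES pH 7.5, 0.15 M NaCl, 0.01% Tween 20, 3 mM EDTA, 0.1 mM TCEP.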

Test [5] concerns the target Beta-2 adrenergic receptor (Homo sapiens) (UniProt P07550). Nature of the test: qHTS validation assay of beta-arrestin-biased ligands of beta2-adrenergic receptor (AID 485366). In outline: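 Agonist activity is measured as luciferase luminescence downstream of beta-arrestin recruitment to recombinant beta2-AR in Tango cells. Exposure lasts 18 hr at 37 degrees C, and curves are categorized by r2, response size and activity.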

The target in test [6] is Thioredoxin reductase 1, cytoplasmic (Rattus norvegicus) (UniProt O89049). Nature of the test: qHTS Assay for Substrates of Mammalian Selenoprotein Thioredoxin Reductase 1 (TrxR1) (AID 488772).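 Further: series mostly up to about 57 µM; a drop in NADPH fluorescence below the no-compound background marks a TrxR1 substrate.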 Put shortly: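 In this dual-purpose format, potential substrates are identified from the first fluorescence read after selenite addition, not from the 8-minute delta. Rat enzyme is preincubated with NADPH and then with compound at ~22 deg C.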

For test [7] the target is unchanged. The experiment in a line: qHTS Assay for Inhibitors of Mammalian Selenoprotein Thioredoxin Reductase 1 (TrxR1) (AID 488773). Further: nearly all actives have a fitted effect of over 40% in size. Further: potency means the concentration at half of the fitted maximal effect. The settings on record: Potency: inhibition. In outline: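 Inhibition is scored from the loss of NADPH fluorescence between first and last reads of an 8-min kinetic run. Selenite (400 uM) was the substrate, added after 15 min compound preincubation at room temperature.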

Test [8] deals with Flap endonuclease 1 (Homo sapiens) (UniProt P39748). The experiment in a line: qHTS Validation Assay for the Inhibitors of Human Flap endonuclease 1 (FEN1) (AID 488816). Further: potency means the concentration at half of the fitted maximal effect. Put shortly:
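qHTS format: compounds and 10 nM FEN1 incubated 15 min at room temperature before adding 50 nM substrate. Cleavage followed by reads at 0 and 15 min; normalized data fitted to a four-parameter Hill curve.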

In test [9] the target is M-phase phosphoprotein 8 (Homo sapiens) (UniProt Q99549). The experiment in a line: qHTS Validation Assay for Inhibitors for MPP8 Chromodomain Interactions with Methylated Histone Tails (AID 488949). Further: nearly all actives have a fitted effect of over 55% in size. Further: potency means the concentration at half of the fitted maximal effect. Put shortly:
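AlphaScreen read-out: streptavidin donor and nickel chelate acceptor beads (final 10 ug/mL), 30 min in the dark at RT. Complex of 50 nM MPP8 and 50 nM b-H3(1-18)K9me3 peptide had been exposed to compounds for 30 min beforehand.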

The target of test [10] is Methanococcus maripaludis chaperonin (MmCpn) (UniProt Q6LX38). The experiment in a line: High-Throughput Screening for Modulators of Cytosolic Chaperonin Activity: MmCpn Primary Screen (AID 488978). In outline: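 ADP formation read by HTRF Transcreener, 665/590 nm emission after 320 nm excitation. Enzyme: archaeal chaperonin at 50 nM final; substrate ATP 30 uM final; 10 min, 37C, after 5 min compound preincubation at RT.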

Test [11] concerns the target D(1A) dopamine receptor (Homo sapiens) (UniProt P21728). Nature of the test: HTS Assay for Allosteric Agonists of the Human D1 Dopamine Receptor: Primary Screen for Agonists (AID 488981). In outline:
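Calcium flux in an inducible, force-coupled HEK293 Trex D1 line (overnight at 30 C): agonist mode is the 180 s kinetic read after compound; potentiator mode is the following 180 s read after dopamine at EC20.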

The nature of test [12]: Validation screen for small molecules that induce DNA re-replication in MCF 10A normal breast cells (AID 463097). Further: nearly all actives have a fitted effect of over 60% in size. In outline:
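250 MCF 10A cells/well; compound pin-transferred; 48 hr, 37 C, 5% CO2; Hoechst 40 min; imaged 405/500-530 nm. Hits = more high-intensity nuclei.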

Test [13] in a line: Quantitative high throughput screen for delayed death inhibitors of the malarial parasite plastid, 96 hour incubation (AID 488745).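 Further: luciferase-expressing P. falciparum in erythrocytes at 2% hematocrit and 0.1% parasitemia; series mostly up to about 29 µM; nearly all actives have a fitted effect of over 70% in size.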 Put shortly:
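Luciferase-expressing P. falciparum, infected RBCs 2% Hct/0.1% parasitemia (final); 96 h cpd exposure, 37 C, 5% CO2; RPMI 1640 + 0.5% Albumax, bicarbonate, gentamycin. Readout: luminescence loss = growth inhibition.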

A short description of test [14]: Quantitative high throughput screen for delayed death inhibitors of the malarial parasite plastid, 48 hour incubation (AID 488752). Further: nearly all actives have a fitted effect of over 65% in size. In outline:
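Luciferase-expressing P. falciparum in RBCs, 2% Hct, 0.1% parasitemia final; RPMI 1640 + 0.5% Albumax; 48 h, 37 C, 5% CO2; luminescence readout, signal drop = growth inhibition.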

Test [15] concerns the target Thyrotropin receptor (Homo sapiens) (UniProt P16473). Nature of the test: qHTS Assay for Antagonists of the Thyroid Stimulating Hormone Receptor (AID 488980). Further: series mostly up to about 58 µM. Put shortly: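 TSHR-HEK293 cells; 70 uM RO 20-1724 PDE inhibitor; compound + EC80 TSH (4 nM final); anti-cAMP cryptate antibody/cAMP-d2 in lysis buffer, 30 min RT; HTRF 665/620 nm read.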
The nature of test [16]: qHTS Validation Assay to Find Inhibitors of Chronic Active B-Cell Receptor Signaling (AID 485345; active means well fitted curve in the direction sought with a large enough effect in the main read-out, with a control signal flat, not every such curve was filed as active). In outline:
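Read-out: ratio of filter-corrected green (IkappaBalpha fusion) to red (native) luciferase signal in doxycycline-induced TMD8 cells after 4 h at 37C. Titration spanned 46 uM–3 nM; Data were normalised to basal cells and 10 uM MG-132 wells.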

Test [17] can be described thus: Validation screen for inhibitors of Lassa infection (AID 463096; calls by dose curve; further: potency means the concentration at half of the fitted maximal effect).
The target in test [18] is Chromobox protein homolog 1 (Homo sapiens) (UniProt P83916). Nature of the test: qHTS Validation Assay for Inhibitors of HP1-beta Chromodomain Interactions with Methylated Histone Tails (AID 488953). Further: nearly all actives have a fitted effect of over 50% in size. Further: potency means the concentration at half of the fitted maximal effect. Put shortly:
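AlphaScreen proximity readout: streptavidin donor and Ni-chelate acceptor beads, 10 ug/mL final, 30 min dark, RT. Complex of 50 nM HP1-beta and 50 nM b-H3(1-18)K9me3 formed 30 min, then compound-treated 30 min; PBS pH 7.4/0.01% Tween-20.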

In test [19] the target is Transient receptor potential cation channel subfamily V member 1 (Homo sapiens) (UniProt Q8NER1). Nature of the test: HTS Assay for Compounds that Act as Enhancers of the Vanilloid Receptor 1 (AID 488979). Put shortly: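 Calcium influx kinetics via Fluo-8 (480/520 nm) in TRPV1-expressing cells, 2000/well cultured overnight at 35.5C. Compound-alone read 3 min (agonist phase), followed by EC20 capsaicin challenge for 2 min (enhancer phase).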

The target in test [20] is ATP-dependent 6-phosphofructokinase (Trypanosoma brucei brucei) (UniProt O15648). Nature of the test: qHTS Validation Assay to Find Inhibitors of T. brucei phosphofructokinase (AID 485368). In outline:
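Inhibition derived from concentration-response curves of luminescence, ranked by r2, response size and curve class; the underlying reaction used 1.25 nM PFK, 0.1 mM ATP and 0.5 mM F6P, 45 min, room temperature.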

Chain of Beta-2 adrenergic receptor (Homo sapiens) (P07550 whole entry, looked up): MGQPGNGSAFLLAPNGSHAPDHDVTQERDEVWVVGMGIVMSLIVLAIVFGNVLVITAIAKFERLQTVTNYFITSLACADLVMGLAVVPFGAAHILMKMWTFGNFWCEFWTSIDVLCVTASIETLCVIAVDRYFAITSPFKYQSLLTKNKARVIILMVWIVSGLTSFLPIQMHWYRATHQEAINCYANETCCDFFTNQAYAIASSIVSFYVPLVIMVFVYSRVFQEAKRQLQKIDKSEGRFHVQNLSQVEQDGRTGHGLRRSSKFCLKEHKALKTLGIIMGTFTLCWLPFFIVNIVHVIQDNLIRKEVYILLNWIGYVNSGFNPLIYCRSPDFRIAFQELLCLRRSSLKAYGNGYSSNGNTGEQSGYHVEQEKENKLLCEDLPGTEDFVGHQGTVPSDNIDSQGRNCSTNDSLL
Chain of Flap endonuclease 1 (Homo sapiens) (P39748 whole entry, looked up): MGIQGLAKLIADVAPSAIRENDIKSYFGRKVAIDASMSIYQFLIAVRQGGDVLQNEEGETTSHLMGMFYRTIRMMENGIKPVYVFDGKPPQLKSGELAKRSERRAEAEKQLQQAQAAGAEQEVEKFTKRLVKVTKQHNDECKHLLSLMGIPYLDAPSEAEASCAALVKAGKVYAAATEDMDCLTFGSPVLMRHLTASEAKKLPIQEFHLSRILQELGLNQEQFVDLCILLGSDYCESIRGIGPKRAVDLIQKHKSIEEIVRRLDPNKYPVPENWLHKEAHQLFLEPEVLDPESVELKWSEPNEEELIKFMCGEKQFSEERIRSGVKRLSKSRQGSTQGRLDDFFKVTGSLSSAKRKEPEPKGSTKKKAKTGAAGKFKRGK
Chain of Thyrotropin receptor (Homo sapiens) (P16473 whole entry, looked up): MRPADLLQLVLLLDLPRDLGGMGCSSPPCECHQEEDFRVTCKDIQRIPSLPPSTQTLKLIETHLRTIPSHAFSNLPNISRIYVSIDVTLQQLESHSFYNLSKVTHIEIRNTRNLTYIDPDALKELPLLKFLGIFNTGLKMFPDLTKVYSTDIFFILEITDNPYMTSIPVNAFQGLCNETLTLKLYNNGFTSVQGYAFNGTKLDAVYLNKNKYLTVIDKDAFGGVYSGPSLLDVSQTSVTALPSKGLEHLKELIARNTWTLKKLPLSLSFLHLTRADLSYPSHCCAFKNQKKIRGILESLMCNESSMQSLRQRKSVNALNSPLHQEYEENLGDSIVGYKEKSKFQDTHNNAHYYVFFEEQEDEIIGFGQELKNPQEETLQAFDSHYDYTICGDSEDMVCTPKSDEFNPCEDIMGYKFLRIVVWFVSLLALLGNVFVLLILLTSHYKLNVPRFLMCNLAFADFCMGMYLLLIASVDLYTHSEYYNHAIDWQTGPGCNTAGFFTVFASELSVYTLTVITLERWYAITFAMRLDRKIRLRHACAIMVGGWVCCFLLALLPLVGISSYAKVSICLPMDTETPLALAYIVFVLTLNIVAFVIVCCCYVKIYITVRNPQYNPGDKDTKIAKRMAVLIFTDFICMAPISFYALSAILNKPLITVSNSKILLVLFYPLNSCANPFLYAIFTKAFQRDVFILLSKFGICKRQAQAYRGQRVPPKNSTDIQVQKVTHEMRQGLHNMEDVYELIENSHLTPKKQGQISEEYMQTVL
Chain of Tumor susceptibility gene 101 protein (Homo sapiens) (Q99816 whole entry, looked up, the tested form may be a part): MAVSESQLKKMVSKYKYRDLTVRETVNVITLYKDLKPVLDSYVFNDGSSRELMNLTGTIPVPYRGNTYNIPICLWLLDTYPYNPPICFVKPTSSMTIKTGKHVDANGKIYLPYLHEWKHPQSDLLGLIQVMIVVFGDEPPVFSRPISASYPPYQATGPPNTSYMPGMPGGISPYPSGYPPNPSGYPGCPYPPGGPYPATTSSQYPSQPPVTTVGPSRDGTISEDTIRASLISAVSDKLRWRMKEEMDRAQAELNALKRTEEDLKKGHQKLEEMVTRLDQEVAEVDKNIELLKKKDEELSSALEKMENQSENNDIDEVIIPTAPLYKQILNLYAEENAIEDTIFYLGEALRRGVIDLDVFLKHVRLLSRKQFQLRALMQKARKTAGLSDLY
Chain of M-phase phosphoprotein 8 (Homo sapiens) (Q99549 whole entry, looked up): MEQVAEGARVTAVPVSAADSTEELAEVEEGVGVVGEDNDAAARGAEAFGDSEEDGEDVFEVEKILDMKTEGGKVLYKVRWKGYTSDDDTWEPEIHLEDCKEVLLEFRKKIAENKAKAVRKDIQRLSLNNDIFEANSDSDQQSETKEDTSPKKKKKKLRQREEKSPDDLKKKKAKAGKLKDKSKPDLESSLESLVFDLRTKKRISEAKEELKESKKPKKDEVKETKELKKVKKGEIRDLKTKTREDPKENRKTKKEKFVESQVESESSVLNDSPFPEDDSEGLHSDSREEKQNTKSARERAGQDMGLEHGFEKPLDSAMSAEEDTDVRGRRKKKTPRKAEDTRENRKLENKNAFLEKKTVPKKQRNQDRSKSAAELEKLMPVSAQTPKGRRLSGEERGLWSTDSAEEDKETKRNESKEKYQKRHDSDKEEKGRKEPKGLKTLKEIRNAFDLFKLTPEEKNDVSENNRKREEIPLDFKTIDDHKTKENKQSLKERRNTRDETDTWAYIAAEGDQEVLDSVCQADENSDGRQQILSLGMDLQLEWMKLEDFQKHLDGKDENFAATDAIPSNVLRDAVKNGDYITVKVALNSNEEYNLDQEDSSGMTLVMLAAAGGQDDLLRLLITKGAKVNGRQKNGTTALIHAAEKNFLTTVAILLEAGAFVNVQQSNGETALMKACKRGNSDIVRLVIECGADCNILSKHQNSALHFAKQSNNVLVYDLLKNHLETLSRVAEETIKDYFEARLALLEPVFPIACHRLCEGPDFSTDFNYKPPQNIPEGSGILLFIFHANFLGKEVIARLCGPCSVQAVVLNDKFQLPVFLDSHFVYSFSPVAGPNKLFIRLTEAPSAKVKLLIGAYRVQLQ
Chain of D(1A) dopamine receptor (Homo sapiens) (P21728 whole entry, looked up): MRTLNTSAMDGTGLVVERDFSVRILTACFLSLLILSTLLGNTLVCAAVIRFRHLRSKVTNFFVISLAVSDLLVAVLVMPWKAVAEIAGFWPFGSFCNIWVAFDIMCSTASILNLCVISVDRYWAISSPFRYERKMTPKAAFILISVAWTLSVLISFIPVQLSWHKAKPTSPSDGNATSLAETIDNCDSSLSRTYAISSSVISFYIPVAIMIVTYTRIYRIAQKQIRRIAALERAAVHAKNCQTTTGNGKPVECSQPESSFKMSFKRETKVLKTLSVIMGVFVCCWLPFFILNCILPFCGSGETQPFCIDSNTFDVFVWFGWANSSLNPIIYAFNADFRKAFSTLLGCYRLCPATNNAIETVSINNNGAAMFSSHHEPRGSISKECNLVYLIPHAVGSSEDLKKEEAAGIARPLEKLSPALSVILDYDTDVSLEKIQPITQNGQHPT
Chain of Methanococcus maripaludis chaperonin (MmCpn) (Q6LX38 1-543): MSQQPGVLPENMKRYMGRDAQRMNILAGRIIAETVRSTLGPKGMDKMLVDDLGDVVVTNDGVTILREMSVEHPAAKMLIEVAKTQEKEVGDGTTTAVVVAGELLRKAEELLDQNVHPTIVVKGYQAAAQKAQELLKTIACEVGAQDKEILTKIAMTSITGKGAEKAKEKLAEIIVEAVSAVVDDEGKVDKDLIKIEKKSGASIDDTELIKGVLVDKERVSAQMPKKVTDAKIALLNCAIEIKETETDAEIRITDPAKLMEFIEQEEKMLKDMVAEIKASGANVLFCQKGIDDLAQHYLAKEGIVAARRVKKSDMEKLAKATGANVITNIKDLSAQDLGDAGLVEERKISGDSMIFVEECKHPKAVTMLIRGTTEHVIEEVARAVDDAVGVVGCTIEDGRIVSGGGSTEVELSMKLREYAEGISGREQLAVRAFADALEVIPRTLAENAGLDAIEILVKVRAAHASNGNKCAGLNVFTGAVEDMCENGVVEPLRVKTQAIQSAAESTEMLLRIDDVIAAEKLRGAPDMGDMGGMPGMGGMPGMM
Chain of Chromobox protein homolog 1 (Homo sapiens) (P83916 whole entry, looked up): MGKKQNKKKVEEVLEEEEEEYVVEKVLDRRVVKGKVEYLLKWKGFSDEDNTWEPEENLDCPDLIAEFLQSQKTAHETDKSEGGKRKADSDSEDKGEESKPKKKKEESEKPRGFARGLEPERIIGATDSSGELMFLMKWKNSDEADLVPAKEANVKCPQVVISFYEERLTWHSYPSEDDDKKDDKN
Chain of Thioredoxin reductase 1, cytoplasmic (Rattus norvegicus) (O89049 whole entry, looked up): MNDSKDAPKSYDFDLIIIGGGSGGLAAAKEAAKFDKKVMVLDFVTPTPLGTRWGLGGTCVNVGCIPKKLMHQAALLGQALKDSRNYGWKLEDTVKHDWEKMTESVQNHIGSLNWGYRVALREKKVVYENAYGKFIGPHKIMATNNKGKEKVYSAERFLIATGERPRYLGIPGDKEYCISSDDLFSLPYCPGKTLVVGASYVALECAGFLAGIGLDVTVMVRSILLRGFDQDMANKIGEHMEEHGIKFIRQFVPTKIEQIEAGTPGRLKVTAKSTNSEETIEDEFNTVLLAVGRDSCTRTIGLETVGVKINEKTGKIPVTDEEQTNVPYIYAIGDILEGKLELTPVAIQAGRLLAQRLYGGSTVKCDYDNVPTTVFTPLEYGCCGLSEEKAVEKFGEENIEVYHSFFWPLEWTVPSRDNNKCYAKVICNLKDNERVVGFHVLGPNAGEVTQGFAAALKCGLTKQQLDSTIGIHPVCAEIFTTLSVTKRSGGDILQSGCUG
Chain of ATP-dependent 6-phosphofructokinase (Trypanosoma brucei brucei) (O15648 whole entry, looked up): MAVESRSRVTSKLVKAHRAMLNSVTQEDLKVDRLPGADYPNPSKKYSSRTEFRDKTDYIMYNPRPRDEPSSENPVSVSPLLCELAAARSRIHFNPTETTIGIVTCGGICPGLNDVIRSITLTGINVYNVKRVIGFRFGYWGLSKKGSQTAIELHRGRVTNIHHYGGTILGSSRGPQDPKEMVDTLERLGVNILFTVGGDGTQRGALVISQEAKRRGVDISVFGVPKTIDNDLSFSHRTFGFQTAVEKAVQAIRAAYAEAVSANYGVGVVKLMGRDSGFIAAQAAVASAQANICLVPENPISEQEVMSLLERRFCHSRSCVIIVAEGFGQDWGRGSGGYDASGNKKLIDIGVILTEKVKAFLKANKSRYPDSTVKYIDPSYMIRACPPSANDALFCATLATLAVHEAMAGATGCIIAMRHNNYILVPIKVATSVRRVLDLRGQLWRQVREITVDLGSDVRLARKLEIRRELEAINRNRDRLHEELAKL

Take `CN1CC[C@@]2(C)c3cc(OC(=O)Nc4ccccc4)ccc3N(C)[C@@H]12`: the Potency entry in test [1], in test [2], in test [3], in test [7], in test [8] and in [9] was “inactive” each time. Also, the Potency entry in test [11] is “inactive”. In addition, the result in [4], in test [5], in test [6] and in test [10] was inactive.
As for `C[C@H](N)CN1CCc2ccc(Br)cc21`, the Potency result in [1], in [12], in test [2], in test [3], in test [13] and in test [14] was “inactive” throughout. In addition, the Potency entry in test [7], in [8] and in test [9] was “inactive” in each case. For the same compound, the call in test [4], in test [5], in [6], in test [10] and in test [15] was inactive.
For `CC(=O)OCC1=C(C(=O)O)N2C(=O)[C@@H](NC(=O)CCC[C@@H](N)C(=O)O)[C@H]2SC1`, the Potency result in [1], in test [2], in test [3], in [16], in test [7] and in test [8] was “inactive” each time. Also, the Potency result in test [9] and in test [11] was “inactive” each time. Moreover, the result in test [4], in test [5], in test [6] and in test [10] was inactive.
Take `NC(N)=Nc1ccc2[nH]c3c(c2c1)C[C@@]1(O)[C@H]2Cc4ccc(O)c5c4[C@@]1(CCN2CC1CC1)[C@H]3O5`: the Potency result in [1], in test [2], in test [14] and in [11] was “inactive” in each case. In addition, the Potency in test [17] was 891 nM (active); in test [7], 26.7 µM (active); in test [9] it was 31.6 µM (active) and 2.12 µM (active); in test [18] it was 28.2 µM (active). The compound was called inactive in test [4], in [6], in test [10], in [19] and in [15].
Take `CCCN1CCC[C@@H](c2cccc(O)c2)C1`: the Potency entry in test [1], in [2], in [3], in test [16], in test [20] and in [7] was “inactive” in each case. Besides, the Potency entry in test [9] and in test [18] was “inactive” in each case. Moreover, the outcome in test [4], in test [5] and in test [10] was inactive.
For the compound `N#C/C(=C/c1ccc(O)c(O)c1)C(N)=S`, the Potency result in [1], in [2], in test [3], in test [16] and in [11] was “inactive” throughout. Besides, the result in test [4], in test [5] and in [10] was inactive. Besides, the values for the Potency in test [8], in test [9] and in test [18] were 2.99 µM (active), 13.4 µM (active) and 12.6 µM (active), respectively.
Consider `O=C1CC[C@@]2(O)C3Cc4ccc(O)c5c4C2(CCN3CC2CC2)[C@H]1O5` (stereo partly drawn), for which the Potency entry in [1], in test [17], in [12], in test [3], in test [16] and in test [13] was “inactive” in each case. Moreover, the Potency result in test [14], in test [7], in test [9] and in test [18] was “inactive” in each case. The call in test [4], in [5], in [6], in [10], in test [19] and in [15] was inactive.
Consider `CCCn1c(=O)c2[nH]c(C3CCCC3)nc2n(CCCOC(=O)c2ccc(S(=O)(=O)F)cc2)c1=O`, for which the Potency entry in test [1], in [17], in [2], in [3], in test [14] and in test [7] was “inactive” each time. The Potency entry in test [8], in [9] and in [18] was “inactive” in each case. Moreover, the outcome in test [4], in test [5], in test [6], in test [10], in test [19] and in [15] was inactive.
